Compound activity from PubChem BioAssay.
A selection: hits, their analogues and other compounds. The true share with any hit is near 27%.
CYP2C9 inh: blockers of cytochrome P450 2C9 activity – biochemical, luminescence, ADME assay, primary screen; 20% of 96,000 active; CYP2C9 Supersomes, luciferin-H conversion; P11712; inhibition, % at 5 µM;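 active = blocking of liver enzyme CYP2C9 beyond about 50% at 5 µM, limit read from the data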
Target sequence (P11712 whole entry, looked up): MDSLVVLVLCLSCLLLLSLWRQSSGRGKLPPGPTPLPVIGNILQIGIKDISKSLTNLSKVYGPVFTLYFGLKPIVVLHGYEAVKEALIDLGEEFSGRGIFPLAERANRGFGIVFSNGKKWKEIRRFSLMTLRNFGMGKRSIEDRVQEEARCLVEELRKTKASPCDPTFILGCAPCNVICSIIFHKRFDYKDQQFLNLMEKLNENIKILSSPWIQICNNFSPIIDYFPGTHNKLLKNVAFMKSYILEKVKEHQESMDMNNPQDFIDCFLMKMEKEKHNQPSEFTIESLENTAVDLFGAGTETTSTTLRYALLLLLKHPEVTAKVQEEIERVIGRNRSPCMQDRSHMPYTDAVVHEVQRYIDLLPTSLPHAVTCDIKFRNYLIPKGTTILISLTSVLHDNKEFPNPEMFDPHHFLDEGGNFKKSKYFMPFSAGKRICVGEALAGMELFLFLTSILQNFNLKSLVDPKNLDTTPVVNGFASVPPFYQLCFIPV
CYP2C9 activ: human CYP2C9 activators, primary screen, biochemical, luminescence; recombinant CYP2C9, luciferin-H conversion; active compounds read high; factor 1 = untreated enzyme, 0 = blocked; activation factor at 5 µM; 1.4% of 96,000 active;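 active = activation factor of 2 or more for CYP2C9 at a 5 µM dose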;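 also: 0 = sulfaphenazole-blocked wells and 1 = vehicle-only wells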
CYP2C19 act: human CYP2C19 activators, primary screen, biochemical, luminescence | activation factor at 5 µM | 96,000 tested, under 10 active | recombinant CYP2C19, luciferin-H EGE luminescence; active compounds read high; 0 = fully inhibited enzyme, 1 = untreated enzyme;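 active = activation factor of at least 2 at 5 µM in the primary screen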;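 also: 0 = wells with 2.5 mM tranylcypromine and 1 = vehicle-only wells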
CYP2C19 inh: blockers of cytochrome P450 2C19 activity – biochemical, luminescence, ADME assay, primary screen; P33261; CYP2C19 Supersomes, luciferin-H EGE luminescence, 30 min; inhibition, % at 5 µM; 21% of 96,000 active; AID 778, 2007;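 active = CYP2C19 inhibition above a set limit at 5 µM in the primary screen, cut at about 50% in these data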;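 also: plate controls were negative control wells for no effect and 2.5 mM tranylcypromine positive control for full effect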
Cav3 T inh: Cav3.2 calcium influx blockers – cell-based, Fluo-4 calcium fluorescence, FDSS, MLSMR library, primary screen; 4% of 100,000 active; B-score at 10 µM; Cav3.2-expressing cells; active compounds read low;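 active = single-dose well whose peak fluorescence ratio is a statistical outlier from its plate by either plate-standardised score or position-corrected B-score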
Starred values were filed as active, the others as inactive; / = no result given.

SMILES	CYP2C9 inh	CYP2C9 activ	CYP2C19 act	CYP2C19 inh	Cav3 T inh
O=C(c1cn(-c2ccccc2)nc1-c1cccs1)N1CCN(c2ccc(F)cc2)CC1	73.9*	0.3	0.2	83.9*	/
COc1ccccc1NC(=O)CCn1cccc1	-72.0	1.7	0.9	11.5	1.83
CCCNC(=O)c1c(CSc2ccccc2)noc1C(=O)NCc1ccccc1	/	/	/	/	-0.234
N#C/C(=C\c1c(N2CCC(C(N)=O)CC2)nc2ccccn2c1=O)S(=O)(=O)c1ccccc1	78.8*	0.2	0.7	25.7	0.665
CCN(CC)S(=O)(=O)c1cccc(-c2nnc(SCCOc3ccccc3C)o2)c1	-64.7	1.6	0.1	90.4*	-4.73*
COc1cc(C)c(N(C(C)=O)c2ccccc2)c(C)c1	31.0	0.7	0.4	61.3*	0.201
COCC(=O)Nc1cc(C(=O)Nc2cccc(C)c2C)ccc1Cl	58.5*	0.4	1	0.0	0.247
O=C(c1coc(=O)c2ccccc12)N1CCN(Cc2ccccc2)CC1	-30.0	1.3	0.4	55.1*	0.0029
CN(C)S(=O)(=O)NCc1ccc2c(c1)OCO2	29.9	0.7	0.3	69.3*	0.111
CCNC(=O)Cn1cc(C#N)c2ccccc21	/	/	/	/	1.04
Cc1sc(NC(=O)c2ccco2)c(C(c2cccnc2)N2CCN(c3ccc(F)cc3)CC2)c1C (stereo not drawn)	99.0*	0	0	95.1*	-1.33
CC(=O)N(C(C)=O)c1c(C#N)c(C)n(-c2ccccc2)c1C(=O)c1ccccc1	9.0	0.9	0.3	71.1*	0.662
CC1CCCC(C)N1C(=O)CSc1nc2ccccc2s1 (stereo not drawn)	60.8*	0.4	0.1	85.7*	-1.1
COC(=O)c1c(C)n(-c2ccc(OC)cc2)c2ccc(O)cc12	66.7*	0.3	0.2	79.2*	/
CCCC1(C)Nc2ccccc2-c2nc3ccccc3n21 (stereo not drawn)	58.9*	0.4	0.4	64.3*	-2.11
CC(C)(C)NC(=O)CSc1nncn1-c1ccccc1	10.4	0.9	0.5	49.9	-1.7
Cc1occc1C(=O)N1CCN(c2ccc(Cl)c(Cl)c2)CC1	82.6*	0.2	0	98.4*	0.215
N#Cc1c(N2CCCCC2)nc(N)c2c(N)nc3c(c12)CC(c1ccccc1)O3 (stereo not drawn)	63.9*	0.4	0.8	24.9	-0.828
Cc1noc(C)c1C(=O)N1CCN(Cc2ccccc2)CC1	10.0	0.9	0.1	91.2*	0.491
CCOC(=O)C1=C(CSc2nc(CC)c(C)cc2C#N)OC(N)=C(C#N)C1c1ccc(OC)cc1 (stereo not drawn)	/	/	/	/	-8.44*
COc1ccc(N2CCN(C(=O)NC34CC5CC(CC(C5)C3)C4)CC2)cc1	59.3*	0.4	0.4	62.9*	0.0098
COc1ccccc1CN1C(=O)[C@@H]2Cc3c([nH]c4ccccc34)C(C)(C)N2C1=O	/	/	/	/	0.687
NC(=O)CC(NC(=O)Cc1ccc(Br)cc1)c1ccc(NCCc2cccc(F)c2)c([N+](=O)[O-])c1 (stereo not drawn)	/	/	/	/	-0.00379
COCCOc1cc(Nc2nnc(C(F)(F)F)s2)c(Cl)cc1Cl	91.7*	0.1	0.3	65.7*	-1.79
O=C(Nc1ccccc1C(=O)NCc1ccco1)c1ccco1	70.9*	0.3	0.6	36.5	0.11
SMILES	CYP2C9 inh	CYP2C9 activ	CYP2C19 act	CYP2C19 inh	Cav3 T inh
Cc1ccc(S(=O)(=O)N2CC3(C)CN(S(=O)(=O)c4ccc(C)cc4)CC(C)(C2)C3=O)cc1	-5.6	1.1	1.1	-12.1	1.05
COc1cccc(-c2nnc(NC(=O)c3ccc(S(=O)(=O)N4CC(C)OC(C)C4)cc3)o2)c1 (stereo not drawn)	-17.8	1.2	0.9	7.6	/
CCOc1ccccc1CNn1nnnc1N	/	/	/	/	0.54
Cc1ccc2cc(CN(CCCN3CCOCC3)C(c3nnnn3Cc3ccco3)C(C)C)c(=O)[nH]c2c1C (stereo not drawn)	/	/	/	/	0.115
Cn1c(CNc2nc(-c3ccccc3)cs2)nnc1SCC(=O)OC1CCCCC1	/	/	/	/	-6.11*
CCS(=O)(=O)Nc1ccc(Cc2ccc(NS(=O)(=O)CC)cc2)cc1	86.6*	0.1	0.3	69.6*	-0.357
O=C(CSc1ncnc2c1oc1ccccc12)OCc1ccccc1	12.3	0.9	0.9	6.2	-0.839
CN(CC(=O)Nc1ccccc1Br)Cc1nc2ccccc2c(=O)[nH]1	80.9*	0.2	0.2	82.7*	/
CCC(CC)C(=O)Nc1cccc(C(=O)Nc2ccc(S(=O)(=O)Nc3ccc(C)cc3)cc2)c1	90.5*	0.1	0.1	86.8*	-2.42
O=c1cc(-c2ccc(O)c(-c3c(O)cc(O)c4c(=O)cc(-c5ccc(O)cc5)oc34)c2)oc2cc(O)cc(O)c12	/	/	/	/	0.827
Cc1ccc(C(=O)N2CCCC(c3nc4c(nnn4Cc4ccccc4)c(=O)[nH]3)C2)cc1 (stereo not drawn)	47.1	0.5	0.9	9.8	1.79
COc1ccc(N2CCN(CC(O)COc3ccc4c(c3)CCC4)CC2)cc1 (stereo not drawn)	-20.7	1.2	0.4	58.5*	-3.18
Cn1cccc1Cc1nnc(SCC(=O)N2CCOCC2)n1-c1ccc(F)cc1	1.2	1	1	-1.5	0.648
CNc1oc(-c2ccccc2)nc1C#N	5.0	0.9	0.7	29.7	0.209
CC(C)NS(=O)(=O)c1ccc(NC(=O)C2CC3C=CC2C3)cc1 (stereo not drawn)	21.9	0.8	0.8	16.2	0.75
CN1c2cccc3cccc(c23)N(C)C1(C)C	-1.8	1	0.8	24.0	/
CCn1c(SCC(=O)N2CCc3ccccc32)nnc1-c1c[nH]c2ccccc12	4.7	1	0.9	6.6	0.0355
O=C(CSc1nc2ccccc2o1)NCC(=O)c1ccccc1	-11.3	1.1	0.4	61.0*	1.97
CC1Cc2ccccc2N1C(=O)CCS(=O)(=O)c1cccs1 (stereo not drawn)	22.9	0.8	0.5	51.6*	0.978
COc1cccc(C(c2sc3ncnn3c2O)N2CCN(C(=O)c3ccco3)CC2)c1 (stereo not drawn)	/	/	/	/	0.858
COc1cc(C)c(Br)cc1S(=O)(=O)N1CCOCC1	/	/	/	/	-0.585
Cc1cccc(Oc2cc(N)cc([N+](=O)[O-])c2)c1	33.8	0.7	0.4	59.7*	/
C/C(=N\N=C\c1ccccc1)c1nnn(-c2nonc2N)c1C	38.6	0.6	0.7	25.4	-0.0248
CCN(CC)S(=O)(=O)c1cccc(NC(=O)COC(=O)c2cc(C)oc2C)c1	96.5*	0	0.4	64.1*	-5.99*
CC(NC(=O)Nc1ccccc1)C(c1cccs1)N1CCN(C)CC1 (stereo not drawn)	-3.4	1	1	-2.6	0.0951
CCc1nc(SCC(=O)Nc2ccnc3ccccc23)n[nH]1	19.1	0.8	1	1.9	0.175
